Experimental data as given in PubChem BioAssay AID2599 (Sanford-Burnham Center for Chemical Genomics, 2010).
In all, about 330,000 compounds went through this assay and about 5,800 (1.8%) were called active. Only a selection was taken, and actives are over-represented in it overall. Unmarked numbers belong to inactive results.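 Rule for the calls: active = inhibition above about 50% at the single tested dose (limit read from the data); inactive = the rest.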

Each compound was assayed against Sentrin-specific protease 6 (Homo sapiens) (UniProt Q9GZR1) (assay: inhibition of human SENP6 catalytic domain – biochemical, luminescence, uHTS, primary screen (AID 2599;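 note: plate controls were DMSO wells with enzyme for no effect and DMSO wells lacking enzyme for full effect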)). Details: Recombinant SENP6 catalytic domain, aminoluciferin luminescence; at 10 µM; stronger effect = higher value.
Sentrin-specific protease 6 (Homo sapiens), sequence (Q9GZR1 628-1112 limits assumed): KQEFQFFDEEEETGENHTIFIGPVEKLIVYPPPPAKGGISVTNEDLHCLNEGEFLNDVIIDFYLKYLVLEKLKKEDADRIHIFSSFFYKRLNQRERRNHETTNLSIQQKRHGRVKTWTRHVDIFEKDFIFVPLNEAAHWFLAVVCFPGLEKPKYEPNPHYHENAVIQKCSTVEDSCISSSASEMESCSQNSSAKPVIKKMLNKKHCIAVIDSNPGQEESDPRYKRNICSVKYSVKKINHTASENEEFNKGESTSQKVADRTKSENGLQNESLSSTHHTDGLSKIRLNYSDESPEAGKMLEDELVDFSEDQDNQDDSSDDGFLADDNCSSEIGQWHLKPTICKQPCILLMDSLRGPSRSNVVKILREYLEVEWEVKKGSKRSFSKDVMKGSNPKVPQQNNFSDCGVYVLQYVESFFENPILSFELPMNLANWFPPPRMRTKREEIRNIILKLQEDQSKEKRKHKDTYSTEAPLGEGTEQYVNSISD

SMILES	inhibition
COc1ccc(/C=N/NC(=O)c2ccncc2)cc1CN1CCCc2ccccc21	-2.09%
O=C(Nc1ccc(Cl)cc1)Nc1ccc(C(=O)N2CCOCC2)cc1	-8.3%
Cc1cc(NC(=O)OC(C)C)ccc1-c1ccc(NC(=O)OC(C)C)cc1C	-24.2%
Cc1cccc(OCC(=O)Nc2ccccc2F)c1	56.4% (active)
COCCCNC(=O)Cn1c(=O)n(Cc2ccccc2Cl)c(=O)c2cc(OC)c(OC)cc21	-8.65%
CC1=C/C(=N\OS(=O)(=O)c2ccccc2)C=CC1=O	-4.19%
C[C@@H]1CN([C@@H](C)CO)C(=O)c2cccc(NS(=O)(=O)c3ccc(F)cc3)c2O[C@H]1CN(C)C(=O)NC1CCCCC1	-9.28%
CCOC(=O)c1cnc(COc2ccccc2Cl)[nH]c1=O	-27.6%
O=C(O)c1ccc2c(c1)C(=O)N(NC(=O)c1ccc(O)cc1)C2=O	-2.08%
O=C(c1ccc(CSc2ccccc2)cc1)N1CCCCCC1	80.6% (active)
Cc1cc(C)n2nc(C(=O)Nc3cccc(S(=O)(=O)N4CCOCC4)c3)nc2n1	-2.51%
Cc1ccc(NS(=O)(=O)c2ccc(-c3coc(C)n3)cc2)c(C)c1	-4.93%
Cc1ccc2nc(/C(C#N)=C\c3ccc(OC(=O)c4cccs4)cc3)[nH]c2c1	-7.94%
C#CCOc1ccccc1/C=C1/C(=O)ON=C1C	9.07%
Cc1cc(N2CCOCC2)nc(-c2ccc(Br)cc2)n1	-6.76%
O=C(Nc1nc2ccccc2s1)c1ccc2c(c1)OCO2	94.8% (active)
CC(CO)(CO)NC(=O)c1ccc(=O)[nH]n1	-1.98%
COc1ccc(CNC(=O)C(c2ccc(O)cc2)N(Cc2ccco2)C(=O)c2snc(C(N)=O)c2N)cc1 (stereo not given)	-5.39%
CCOC(=O)C1C(=O)NCC1c1ccccc1 (stereo not given)	-10.2%
O=C(Nc1ccc2oc(-c3ccc4ccccc4c3)nc2c1)c1cccs1	-13.1%
O=C(CCNC(=O)c1ccccc1)Nc1nc2ccccc2s1	-6.27%
O=C(NCCC1=CCCCC1)C1CCN(Cc2cnn(-c3ccccc3)c2-n2cccc2)CC1	12.3%
CC(=O)Nc1cccc(-c2csc(Nc3cccc(C)n3)n2)c1	91.9% (active)
Cc1nc2ccc(C(=O)N/N=C/c3ccc(O)cc3)cc2[nH]1	-6.89%
COc1cccc2sc(Nc3nc(C)c(C(C)=O)s3)nc12	87.8% (active)
